# Compound activity (PubChem)
# Rv3671c protease = Rv3671c (M. tuberculosis) protease inhibition; P9WHR9; inhibition, % at 5.96 µM; 0.048% of 320,000 active; in the data active = inhibition above about 38%;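 also: extracellular domain of Rv3671c used as enzyme; 0% = enzyme with DMSO and 100% = no enzyme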
# Mtb betalactam = beta-lactam sensitization of Mtb H37Rv. inhibition, % at 25 µM. M. tuberculosis H37Rv growth with meropenem, percent inhibition. 0.27% of 330,000 active; call rule not given here;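 also: growth measured after seven days incubation then overnight dye step; 0% = bacteria only wells and 100% = bacteria with antibiotic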
# RecA intein inh = inhibitors of M. tuberculosis RecA intein splicing; P9WHJ3; cell-free RecA intein splicing, fluorescence; inhibition, % (concentration not given with the values); 0.75% of 290,000 active; in the data active = inhibition above about 30%; inconclusive = no clear call, values can overlap the other calls;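 also: 0% = vehicle wells and 100% = reference inhibitor control wells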
# UGM FP inh = Mtb UDP-galactopyranose mutase inhibition; P9WIQ1; purified UGM, fluorescence polarization probe displacement; inhibition, % at 10 µM; 0.06% of 320,000 active; in the data active = inhibition above about 10%, passing the limit was not always enough; inconclusive = no clear call, values can overlap the other calls
# GDH-TPI counter-1 = inhibits GDH-TPI coupling enzymes, artifact for Mtb FBA screen. GDH-TPI coupled enzyme counterscreen, NADH absorbance. inhibition, % at 4.8 µM. 1.2% of 360,000 active. AID 588335; in the data active = inhibition above about 30%;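 also: 0% = DMSO wells and 100% = wells lacking the enzyme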
# Mtb FBA inh = inhibitors of M. tuberculosis fructose-bisphosphate aldolase; 2.3% of 360,000 active; purified M. tuberculosis FBA, fluorescence read-out; P9WQA3; inhibition, % at 1 µM;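 also: 0% = vehicle and 100% = reference inhibitor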
# Target sequence (P9WQA3 whole entry, looked up): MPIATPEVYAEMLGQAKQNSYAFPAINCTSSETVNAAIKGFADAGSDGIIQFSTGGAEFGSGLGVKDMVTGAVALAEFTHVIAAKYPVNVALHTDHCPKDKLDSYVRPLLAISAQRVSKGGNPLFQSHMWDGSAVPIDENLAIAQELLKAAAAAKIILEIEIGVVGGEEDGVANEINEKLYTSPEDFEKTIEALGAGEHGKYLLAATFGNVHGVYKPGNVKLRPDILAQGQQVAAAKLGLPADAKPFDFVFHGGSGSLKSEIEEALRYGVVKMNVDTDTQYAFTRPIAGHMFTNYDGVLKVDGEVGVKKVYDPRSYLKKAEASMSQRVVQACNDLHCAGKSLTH
# Mtb FBA confirm = confirmation of M. tuberculosis fructose-bisphosphate aldolase inhibitors; shares compounds with Mtb FBA inh; purified M. tuberculosis FBA, fluorescence read-out; inhibition, % at 1 µM; 78% of 5,600 active;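 also: 0% = vehicle wells and 100% = reference inhibitor wells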
# GDH-TPI counter-2 = GDH-TPI inhibition counter-screen for FBA inhibitors. GDH-TPI coupled enzyme counterscreen, fluorescence. shares compounds with Mtb FBA inh. inhibition, % at 1 µM. 81% of 5,600 active; in the data active = inhibition above about 10%
# GDH-TPI DR = GDH-TPI dose response counter-screen for Mtb FBA | IC50, µM | AID 652145 | GDH-TPI coupled enzyme assay, fluorescence, artifact counterscreen | shares compounds with Mtb FBA inh | 79% of 170 active; call rule not given here
# The depositor's hits bear a star; ? = inconclusive; . = not tested or not shown; + = active, no number. Sampled rows, rich in hits. Any-hit rate of the full collection: about 4%. Rule as the data show it, unless noted: active = inhibition above about 27%; inactive = the rest.
SMILES,Rv3671c protease,Mtb betalactam,RecA intein inh,UGM FP inh,GDH-TPI counter-1,Mtb FBA inh,Mtb FBA confirm,GDH-TPI counter-2,others
CCOC(=O)CCc1c(C)c2ccc(OC3CCCCC3=O)c(C)c2oc1=O (stereo not drawn),-0.4,40.9,-1.8,3.2,8.1,22.8,.,.,
CCOc1ccc(S(=O)(=O)NCC2CCCO2)c2cccnc12 (stereo not drawn),-3.5,0.0,6.2,2.8,1.3,28.0*,+,+,
CCc1ccc(-c2nc3ccc(Br)cc3c(C(=O)O)c2C)s1,.,-2.3,-0.9,1.8,17.9,38.2*,60.5*,44.9*,
Cc1nn(CC(=O)NCCCN2CCCCC2)c(=O)c2cc(-c3ccccc3)nn12,-0.7,-3.8,-2.1,0.1,-0.8,1.5,.,.,
CC1CN(Cc2c(O)ccc3c(=O)c(-c4ccccc4)coc23)CC(C)O1 (stereo not drawn),1.6,-6.9,-2.6,2.2,24.8,89.9*,-5.5,-6.0,
CN(C)CC1(C)Cc2ccsc2C1O (stereo not drawn),.,.,.,.,0.0,0.4,.,.,
COc1ccc(NC(=O)CN(C)C(=O)c2ccccc2OC)cc1,.,5.9,-0.8,3.1,3.8,-0.7,.,.,
Cc1cc2ccccc2c(=O)n1CC(=O)NCC(=O)N(C)Cc1ccccc1,4.2,9.1,1.2,-1.7,9.7,1.2,.,.,
COc1ccc(C2=NN(c3ccc(C=O)cc3)C(c3ccccc3)C2)cc1 (stereo not drawn),7.0,23.4,-70.4,-3.9,.,.,.,.,
COc1cccc(/C=C2\Sc3ccc(C(=O)NCc4cccnc4)cc3N(C)C2=O)c1,-18.4,99.0,-0.8,4.4,0.0,2.6,.,.,
COc1cc2cncc(Cc3ccccc3)c2cc1O,.,.,.,.,15.3,58.0*,85.1*,78.3*,
CCCCN1C=C(C(=O)OC)C(c2ccccc2C(F)(F)F)C(C(=O)OC)=C1,7.3,-5.4,-35.5,-2.6,2.9,14.2,.,.,
O=C(NCCCO)c1ccc2[nH]c3ccccc3c2c1,4.7,-2.1,-1.8,-0.4,1.9,35.6*,125.0*,90.8*,
CC1(C)CC(=O)C2=C(C1)N(CCN1CCOCC1)C1=C(C(=O)CC(C)(C)C1)C2c1ccc(Cl)c([N+](=O)[O-])c1,-5.7,-9.8,-0.7,0.1,2.5,2.6,.,.,
O=C(NCc1ccccc1F)C1CCCN1C(=O)NCc1ccccc1 (stereo not drawn),-0.8,-4.6,-0.6,-1.1,-3.4,-16.4,.,.,
CCCCNC(=S)N(CCCN(C)C)Cc1cc2cc3c(cc2[nH]c1=O)OCO3,3.4,-6.0,-5.1,0.0,25.9,22.1,.,.,
COc1cc(C)ccc1OCCCOc1ccccc1Cl,8.7,26.5,2.9,-2.1,8.3,-2.2,.,.,
CC(Oc1ccc2c3c(c(=O)oc2c1)CCC3)C(=O)NC1CCN(Cc2ccccc2)CC1 (stereo not drawn),-3.6,3.5,-1.1,0.0,9.6,21.7,.,.,
Cc1onc(-c2ccccc2Cl)c1C(=O)Nc1nnc(-c2ccc(Cl)cc2Cl)s1,-2.5,-4.2,7.0,-2.0,21.1,62.1*,67.7*,56.8*,
CC(C)(C)C(=O)C(Cl)C(=O)Nc1ccccc1 (stereo not drawn),2.2,-1.7,23.2,-1.5,1.3,0.3,.,.,
O=C(O)C1CCN(C(=O)COc2ccc3c4c(c(=O)oc3c2)CCCC4)CC1,-7.2,6.8,-2.4,0.6,13.7,100.3*,57.5*,47.9*,
O=C(NC1CCCCC1)c1ccc2ccccc2c1O,.,.,.,.,26.6,27.9*,4.9,-2.6,
CCCN(CCC)CCCNC(=O)c1cc2c(=O)[nH]c3ccccc3c2s1,-7.2,-5.7,1.2,1.8,8.8,70.1*,+,194.2*,
Cc1nc2oc3c(=O)[nH]cnc3c2c2c1COC(C)(C)C2,3.5,-7.8,2.2,1.6,4.9,44.0*,13.2,-4.7,GDH-TPI DR=4.75*
Cc1nn(C(=O)/C(C#N)=C/N(C)C)c(C)c1C,1.4,-0.2,.,-1.1,3.5,2.9,.,.,
SMILES,Rv3671c protease,Mtb betalactam,RecA intein inh,UGM FP inh,GDH-TPI counter-1,Mtb FBA inh,Mtb FBA confirm,GDH-TPI counter-2,others
CNC(=O)c1cc(C(=O)c2ccc(Cl)cc2)c[nH]1,-2.1,3.6,1.9,1.2,1.7,8.0,.,.,
Cc1cc(C(=O)N/N=C/C=C/c2cccc([N+](=O)[O-])c2)n[nH]1,5.4,1.6,-1.0,-0.8,24.3,-5.0,.,.,
CCN(CC)S(=O)(=O)c1cccc(C(=O)NNC(=O)c2ccc3[nH]c(=O)c(=O)[nH]c3c2)c1,-6.5,-9.0,0.3,-1.1,9.2,2.9,.,.,
Oc1ccc(/C=N/n2cc(-c3ccccc3)[nH]c2=S)cc1,-4.0,-7.0,0.8,-1.8,16.7,42.3*,137.1*,116.6*,
O=c1c2cccc(Cl)c2nc2n1Cc1ccccc1-2,-8.2,-1.2,-1.3,-1.9,10.3,1.7,.,.,
O=C(NC(NC(=S)Nc1ccccc1C(=O)O)C(Cl)(Cl)Cl)c1ccco1 (stereo not drawn),0.1,2.2,0.7,.,10.7,32.9*,2.1,-4.2,
Cc1cc2cc3c(=O)[nH]c(=O)cc-3n(CC(O)C(O)C(O)CO)c2cc1C (stereo not drawn),.,.,.,.,13.3,-5.0,.,.,
COc1cc(C(=O)Nc2cc(S(C)(=O)=O)ccc2Cl)ccc1OCC(=O)N1CCOCC1,-3.4,-0.9,.,0.1,7.5,4.7,.,.,
COc1cc2c(cc1OC)CN(Cc1cccs1)CC2,-4.0,-8.0,1.1,1.1,-3.2,28.7*,97.7*,86.5*,
Cc1c(C)c2ccc(OC(C)C(=O)N3CC[C@@]4(O)CCCC[C@H]4C3)cc2oc1=O (stereo partly drawn),-6.8,-0.3,.,-0.1,15.7,96.0*,+,+,
CCc1cc(=O)oc2c(C)c(OCC(=O)N3CCC(C(=O)O)CC3)ccc12,-0.2,-3.1,2.4,-0.8,14.7,37.7*,-6.7,-9.4,
Cc1cccc(C)c1N1C(=O)C(Cl)=C(N2CCCC2)C1=O,7.2,4.5,-6.3,-2.0,-3.7,-5.0,.,.,
CC(C)n1c(O)c(/C=C2\C=NN=C2c2ccccc2)sc1=S,-7.2,99.4,1.7,4.0,16.0,55.8*,199.2*,135.2*,
CCOC(=O)C1=C(COC(=O)/C=C/c2ccc(SC)cc2)NC(=O)NC1C (stereo not drawn),-8.1,-6.4,-0.7,0.2,18.7,40.2*,34.8*,22.8*,
CCOC(=O)C1CCN(C(=O)c2cc3c(s2)-c2ccccc2OC3)CC1,-13.6,-5.2,0.4,1.6,25.7,85.4*,3.1,-3.2,
O=C(Nc1ccc(Cl)cc1)c1cc(S(=O)(=O)N2CCCCC2)ccc1N1CCOCC1,.,.,.,.,4.5,-4.5,.,.,
Oc1ccccc1C=NNC(=S)NC1CC2C=CC1C2 (stereo not drawn),.,.,.,.,28.9,6.5,.,.,
CCN(CC)c1ccc(C=Nc2cc(C)cc(C)c2)c(O)c1,-3.5,-0.9,-3.1,3.5,30.3,-0.3,.,.,
Cc1cc(C)c2nc(-c3ccccn3)cc(C(=O)Nc3ccc(S(=O)(=O)Nc4cc(C)on4)cc3)c2c1,-29.0,50.7,0.4,-1.4,19.1,5.2,.,.,
COc1ccc(NC(=O)CSc2nnc3n2CCCCC3)cc1S(=O)(=O)N1CCOCC1,0.9,3.4,.,-0.9,-4.7,-3.1,.,.,
COc1ccc(-c2nc3cnccn3c2NCc2ccccc2)cc1SC1CCCCC1,-3.5,57.5,-121.1,-1.7,-7.7,20.2,.,.,
